Assay results: article PMC7862700, “An all-to-all approach to the identification of sequence-specific readers for epigenetic DNA modifications on cytosine”

What was measured:
Assay in all cases: DAPPL (digital affinity profiling via proximity ligation, sequencing); 10 mM Tris-HCl pH 7.5, 50 mM NaCl, 1 mM DTT, 4% glycerol, room temperature, 30 min; GST-TFs on glutathione beads, 16-mer random dsDNA library, 0.1% formaldehyde crosslink after washing; high values mean tight binding
FLI1 = biological target: T1, FLI1 (Homo sapiens, UniProt Q01543 1-452); settings: protein: recombinant; tags: N-terminal GST; dsDNA, one strand shown
T1 sequence: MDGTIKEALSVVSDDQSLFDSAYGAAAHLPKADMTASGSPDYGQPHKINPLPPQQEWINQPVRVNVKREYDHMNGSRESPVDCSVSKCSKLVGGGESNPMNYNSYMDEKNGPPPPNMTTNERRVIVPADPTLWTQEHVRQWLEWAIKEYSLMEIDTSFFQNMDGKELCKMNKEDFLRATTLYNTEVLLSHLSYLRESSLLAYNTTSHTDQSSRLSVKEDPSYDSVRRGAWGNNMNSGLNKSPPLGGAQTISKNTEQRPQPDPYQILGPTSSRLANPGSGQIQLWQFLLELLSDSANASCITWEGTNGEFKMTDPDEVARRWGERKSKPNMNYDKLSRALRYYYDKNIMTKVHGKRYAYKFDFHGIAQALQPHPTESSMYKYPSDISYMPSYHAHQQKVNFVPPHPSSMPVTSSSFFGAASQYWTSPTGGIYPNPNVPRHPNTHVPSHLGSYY
In short: (§1)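 The binding signal reported is, for every hexamer, its read frequency for a factor over its read frequency for the tag-only sample. Reads came from pools of yeast-expressed, GST-fused human transcription factors on glutathione beads, barcoded with DNA and mixed with that sample, which were incubated with 200 nmole of a random double-stranded 16-mer DNA library in Tris/NaCl/DTT/glycerol buffer at room temperature for 30 min. After washing, the pools were crosslinked with 0.1% formaldehyde, proximity-ligated with BsaI/T4 ligase for 1 h at 37 °C, PCR-amplified and sequenced on an Illumina NextSeq500.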

ELK1 = biological target: T2, ELK1 (Homo sapiens, UniProt P19419 1-428); settings: protein: recombinant; tags: N-terminal GST; dsDNA, one strand shown
T2 sequence: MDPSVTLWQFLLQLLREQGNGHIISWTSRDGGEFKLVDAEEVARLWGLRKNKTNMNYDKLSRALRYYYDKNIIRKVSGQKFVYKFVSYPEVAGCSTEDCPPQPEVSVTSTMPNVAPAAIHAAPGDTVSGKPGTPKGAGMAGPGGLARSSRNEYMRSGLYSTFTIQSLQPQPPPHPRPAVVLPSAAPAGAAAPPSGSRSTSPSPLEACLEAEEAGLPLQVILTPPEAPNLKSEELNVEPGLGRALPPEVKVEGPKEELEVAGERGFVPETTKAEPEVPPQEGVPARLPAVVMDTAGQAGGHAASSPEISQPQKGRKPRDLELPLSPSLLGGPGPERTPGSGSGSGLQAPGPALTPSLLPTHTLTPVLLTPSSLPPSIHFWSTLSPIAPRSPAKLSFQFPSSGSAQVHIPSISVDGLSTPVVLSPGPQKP
In short: as §1

GABPA = biological target: T3, GABPA (Homo sapiens, UniProt Q06546 1-454); settings: protein: recombinant; tags: N-terminal GST; dsDNA, one strand shown
T3 sequence: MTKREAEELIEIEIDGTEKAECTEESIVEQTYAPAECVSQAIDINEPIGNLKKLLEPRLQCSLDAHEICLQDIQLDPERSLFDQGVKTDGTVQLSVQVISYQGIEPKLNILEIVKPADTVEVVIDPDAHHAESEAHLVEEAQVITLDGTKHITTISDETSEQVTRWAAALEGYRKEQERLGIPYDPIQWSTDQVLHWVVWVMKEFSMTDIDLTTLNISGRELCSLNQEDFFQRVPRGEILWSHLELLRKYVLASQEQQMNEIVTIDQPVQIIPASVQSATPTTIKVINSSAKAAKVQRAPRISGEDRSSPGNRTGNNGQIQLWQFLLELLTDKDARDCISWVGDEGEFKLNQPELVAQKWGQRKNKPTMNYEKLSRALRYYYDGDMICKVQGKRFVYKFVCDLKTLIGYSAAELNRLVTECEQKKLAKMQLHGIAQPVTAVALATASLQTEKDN
In short: as §1

ERG = biological target: T4, ERG (Homo sapiens, UniProt P11308 1-479); settings: protein: recombinant; tags: N-terminal GST; dsDNA, one strand shown
T4 sequence: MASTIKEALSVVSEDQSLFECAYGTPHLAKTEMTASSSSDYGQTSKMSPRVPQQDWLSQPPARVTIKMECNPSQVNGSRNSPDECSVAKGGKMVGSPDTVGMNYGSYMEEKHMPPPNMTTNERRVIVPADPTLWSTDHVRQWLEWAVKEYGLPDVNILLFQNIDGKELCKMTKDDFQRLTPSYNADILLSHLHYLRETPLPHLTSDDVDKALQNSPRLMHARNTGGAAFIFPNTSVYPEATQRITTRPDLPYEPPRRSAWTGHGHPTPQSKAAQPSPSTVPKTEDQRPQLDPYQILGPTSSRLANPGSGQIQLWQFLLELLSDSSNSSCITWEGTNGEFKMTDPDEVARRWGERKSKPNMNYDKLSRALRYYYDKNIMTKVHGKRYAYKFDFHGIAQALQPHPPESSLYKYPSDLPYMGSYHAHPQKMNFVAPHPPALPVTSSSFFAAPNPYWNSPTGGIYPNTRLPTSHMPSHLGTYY
In short: as §1

ELF1 = ELF1 (Homo sapiens, UniProt P32519 1-619); settings: protein: recombinant; tags: N-terminal GST; dsDNA, one strand shown
Chain of ELF1 (P32519 whole entry): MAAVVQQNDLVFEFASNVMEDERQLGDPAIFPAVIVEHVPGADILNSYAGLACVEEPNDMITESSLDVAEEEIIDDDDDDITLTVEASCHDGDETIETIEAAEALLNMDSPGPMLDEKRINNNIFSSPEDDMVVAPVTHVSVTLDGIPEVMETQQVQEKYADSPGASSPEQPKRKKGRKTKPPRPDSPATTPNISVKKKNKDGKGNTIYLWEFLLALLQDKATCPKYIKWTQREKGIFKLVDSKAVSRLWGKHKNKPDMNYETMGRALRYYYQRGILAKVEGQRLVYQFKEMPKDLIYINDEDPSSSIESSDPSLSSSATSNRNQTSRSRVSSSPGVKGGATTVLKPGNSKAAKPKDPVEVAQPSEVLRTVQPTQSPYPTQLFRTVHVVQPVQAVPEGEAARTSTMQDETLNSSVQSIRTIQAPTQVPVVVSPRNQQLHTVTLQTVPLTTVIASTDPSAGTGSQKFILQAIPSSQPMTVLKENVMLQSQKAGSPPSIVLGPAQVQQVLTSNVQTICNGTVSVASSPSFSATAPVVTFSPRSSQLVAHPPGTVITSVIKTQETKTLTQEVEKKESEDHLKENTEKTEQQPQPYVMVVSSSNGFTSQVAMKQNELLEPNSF
In short: as §1

EHF = biological target: T5, EHF (Homo sapiens, UniProt Q9NZC4 1-300); settings: protein: recombinant; tags: N-terminal GST; dsDNA, one strand shown
T5 sequence: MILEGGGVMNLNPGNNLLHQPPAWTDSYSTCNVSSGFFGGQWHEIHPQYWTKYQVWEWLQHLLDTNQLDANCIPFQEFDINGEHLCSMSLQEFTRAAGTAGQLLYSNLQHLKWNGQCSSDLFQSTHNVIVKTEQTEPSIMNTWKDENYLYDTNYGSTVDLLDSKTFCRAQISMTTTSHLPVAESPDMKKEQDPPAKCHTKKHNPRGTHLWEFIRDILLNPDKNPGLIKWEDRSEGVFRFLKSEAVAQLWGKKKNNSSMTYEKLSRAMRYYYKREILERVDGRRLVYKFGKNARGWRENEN
In short: as §1

SPI1 = SPI1 (Homo sapiens, UniProt P17947 1-270); settings: protein: recombinant; tags: N-terminal GST; dsDNA, one strand shown
In short: as §1

SPIB = SPIB (Homo sapiens, UniProt Q01892 1-262); settings: protein: recombinant; tags: N-terminal GST; dsDNA, one strand shown
Chain of SPIB (Q01892 whole entry): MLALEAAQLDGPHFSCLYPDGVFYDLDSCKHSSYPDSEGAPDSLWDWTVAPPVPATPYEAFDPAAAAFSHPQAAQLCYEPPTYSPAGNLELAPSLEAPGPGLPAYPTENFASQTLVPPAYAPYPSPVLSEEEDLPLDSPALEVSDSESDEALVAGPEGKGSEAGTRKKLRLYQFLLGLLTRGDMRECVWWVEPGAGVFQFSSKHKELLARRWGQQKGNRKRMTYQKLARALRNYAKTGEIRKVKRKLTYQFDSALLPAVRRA
In short: as §1

ELK3 = biological target: T6, ELK3 (Homo sapiens, UniProt P41970 1-407); settings: protein: recombinant; tags: N-terminal GST; dsDNA, one strand shown
T6 sequence: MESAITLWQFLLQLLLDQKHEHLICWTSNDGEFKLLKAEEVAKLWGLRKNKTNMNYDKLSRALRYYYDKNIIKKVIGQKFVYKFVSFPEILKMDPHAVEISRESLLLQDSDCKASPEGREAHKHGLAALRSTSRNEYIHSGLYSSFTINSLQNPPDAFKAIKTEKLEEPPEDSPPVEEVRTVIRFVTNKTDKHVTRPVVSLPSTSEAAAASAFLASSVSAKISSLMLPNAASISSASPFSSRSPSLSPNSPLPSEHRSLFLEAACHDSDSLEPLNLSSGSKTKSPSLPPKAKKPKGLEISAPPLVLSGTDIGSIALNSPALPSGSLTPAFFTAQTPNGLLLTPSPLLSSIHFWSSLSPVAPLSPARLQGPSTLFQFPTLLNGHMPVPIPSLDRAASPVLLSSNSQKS
In short: as §1

FEV = biological target: T7, FEV (Homo sapiens, UniProt Q99581 1-238); settings: protein: recombinant; tags: N-terminal GST; dsDNA, one strand shown
T7 sequence: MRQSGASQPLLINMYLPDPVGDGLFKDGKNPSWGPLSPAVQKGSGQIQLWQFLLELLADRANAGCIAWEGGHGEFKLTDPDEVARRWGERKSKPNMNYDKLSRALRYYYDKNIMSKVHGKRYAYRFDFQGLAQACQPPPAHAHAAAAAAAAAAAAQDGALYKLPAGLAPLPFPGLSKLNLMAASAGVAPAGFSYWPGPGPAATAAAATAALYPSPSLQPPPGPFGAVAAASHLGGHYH
In short: as §1

ETV5 = ETV5 (Homo sapiens, UniProt P41161 1-510); settings: protein: recombinant; tags: N-terminal GST; dsDNA, one strand shown
Chain of ETV5 (P41161 whole entry): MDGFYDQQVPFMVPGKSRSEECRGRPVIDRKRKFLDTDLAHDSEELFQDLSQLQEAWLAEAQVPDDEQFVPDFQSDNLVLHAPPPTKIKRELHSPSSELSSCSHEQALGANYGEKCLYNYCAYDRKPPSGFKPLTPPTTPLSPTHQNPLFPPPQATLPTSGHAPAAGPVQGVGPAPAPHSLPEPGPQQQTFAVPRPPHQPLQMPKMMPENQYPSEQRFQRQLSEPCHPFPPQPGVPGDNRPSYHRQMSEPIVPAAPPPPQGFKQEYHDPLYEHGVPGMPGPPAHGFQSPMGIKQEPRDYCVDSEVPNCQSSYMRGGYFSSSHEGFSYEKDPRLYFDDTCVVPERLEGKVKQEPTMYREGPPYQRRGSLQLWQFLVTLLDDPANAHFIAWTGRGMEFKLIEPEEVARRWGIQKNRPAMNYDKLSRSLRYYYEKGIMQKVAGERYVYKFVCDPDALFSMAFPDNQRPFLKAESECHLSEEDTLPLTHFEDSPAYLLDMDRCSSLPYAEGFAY
In short: as §1

HSF1 = HSF1 (Homo sapiens, UniProt Q00613 1-529); settings: protein: recombinant; tags: N-terminal GST; chain copies: 3; dsDNA, one strand shown
Chain of HSF1 (Q00613 whole entry): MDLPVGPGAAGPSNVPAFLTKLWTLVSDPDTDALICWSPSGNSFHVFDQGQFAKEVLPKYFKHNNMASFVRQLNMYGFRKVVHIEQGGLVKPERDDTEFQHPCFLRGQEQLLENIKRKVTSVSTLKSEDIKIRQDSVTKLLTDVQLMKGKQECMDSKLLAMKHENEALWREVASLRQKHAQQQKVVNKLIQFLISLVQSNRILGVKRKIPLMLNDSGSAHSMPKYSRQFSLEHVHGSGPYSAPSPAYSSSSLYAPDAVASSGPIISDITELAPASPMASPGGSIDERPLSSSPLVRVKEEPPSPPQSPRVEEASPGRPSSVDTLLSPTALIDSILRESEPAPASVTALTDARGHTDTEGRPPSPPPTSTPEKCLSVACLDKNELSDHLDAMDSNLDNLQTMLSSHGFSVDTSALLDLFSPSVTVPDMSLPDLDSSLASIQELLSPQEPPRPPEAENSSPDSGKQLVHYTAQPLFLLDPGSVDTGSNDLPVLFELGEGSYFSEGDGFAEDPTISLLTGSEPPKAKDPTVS
In short: as §1

ELF4 = ELF4 (Homo sapiens, UniProt Q99607 1-663); settings: protein: recombinant; tags: N-terminal GST; dsDNA, one strand shown
Chain of ELF4 (Q99607 whole entry): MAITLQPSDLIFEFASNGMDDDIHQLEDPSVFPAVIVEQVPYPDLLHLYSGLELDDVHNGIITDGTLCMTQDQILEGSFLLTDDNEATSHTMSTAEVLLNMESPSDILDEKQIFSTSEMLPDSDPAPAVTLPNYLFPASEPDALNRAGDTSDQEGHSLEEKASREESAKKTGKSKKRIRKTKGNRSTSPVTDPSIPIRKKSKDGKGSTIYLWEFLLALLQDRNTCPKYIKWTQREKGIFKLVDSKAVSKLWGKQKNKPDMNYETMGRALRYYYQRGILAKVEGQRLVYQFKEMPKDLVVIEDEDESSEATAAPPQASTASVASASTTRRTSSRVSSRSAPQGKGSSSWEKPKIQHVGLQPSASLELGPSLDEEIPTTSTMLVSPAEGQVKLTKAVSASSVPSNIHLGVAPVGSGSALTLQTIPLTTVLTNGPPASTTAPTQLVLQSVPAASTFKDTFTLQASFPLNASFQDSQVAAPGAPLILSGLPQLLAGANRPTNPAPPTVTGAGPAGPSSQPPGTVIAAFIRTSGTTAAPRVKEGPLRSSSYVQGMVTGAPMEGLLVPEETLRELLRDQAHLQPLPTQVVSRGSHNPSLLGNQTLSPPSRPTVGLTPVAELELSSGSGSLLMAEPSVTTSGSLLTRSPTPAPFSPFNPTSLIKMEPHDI
In short: as §1

ELK4 = biological target: T8, ELK4 (Homo sapiens, UniProt P28324-2 1-405); settings: protein: recombinant; tags: N-terminal GST; dsDNA, one strand shown
T8 sequence: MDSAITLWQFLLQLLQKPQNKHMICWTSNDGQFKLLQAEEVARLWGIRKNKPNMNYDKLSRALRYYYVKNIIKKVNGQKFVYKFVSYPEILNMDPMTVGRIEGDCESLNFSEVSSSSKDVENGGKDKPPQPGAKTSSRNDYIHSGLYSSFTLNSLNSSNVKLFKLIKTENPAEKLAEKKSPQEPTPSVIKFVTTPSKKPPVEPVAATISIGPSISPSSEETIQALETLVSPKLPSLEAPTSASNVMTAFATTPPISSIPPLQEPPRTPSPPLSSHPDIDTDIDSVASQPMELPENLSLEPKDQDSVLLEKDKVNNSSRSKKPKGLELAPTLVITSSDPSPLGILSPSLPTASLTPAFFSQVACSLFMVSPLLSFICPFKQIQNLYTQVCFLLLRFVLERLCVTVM
In short: as §1

ELF3 = biological target: T9, ELF3 (Homo sapiens, UniProt P78545 1-371); settings: protein: recombinant; tags: N-terminal GST; dsDNA, one strand shown
T9 sequence: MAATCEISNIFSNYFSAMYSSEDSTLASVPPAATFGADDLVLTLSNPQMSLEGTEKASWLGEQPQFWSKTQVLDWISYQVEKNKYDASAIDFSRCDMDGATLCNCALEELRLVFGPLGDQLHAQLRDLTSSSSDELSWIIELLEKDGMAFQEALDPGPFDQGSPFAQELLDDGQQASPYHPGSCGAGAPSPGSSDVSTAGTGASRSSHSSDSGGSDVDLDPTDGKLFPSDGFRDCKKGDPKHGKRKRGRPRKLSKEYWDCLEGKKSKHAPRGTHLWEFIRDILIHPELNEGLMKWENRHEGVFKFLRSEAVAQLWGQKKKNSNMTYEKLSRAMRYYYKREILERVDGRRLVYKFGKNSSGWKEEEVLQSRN
In short: as §1

CRX = CRX (Homo sapiens, UniProt O43186 1-299); settings: protein: recombinant; tags: N-terminal GST; dsDNA, one strand shown
Chain of CRX (O43186 whole entry): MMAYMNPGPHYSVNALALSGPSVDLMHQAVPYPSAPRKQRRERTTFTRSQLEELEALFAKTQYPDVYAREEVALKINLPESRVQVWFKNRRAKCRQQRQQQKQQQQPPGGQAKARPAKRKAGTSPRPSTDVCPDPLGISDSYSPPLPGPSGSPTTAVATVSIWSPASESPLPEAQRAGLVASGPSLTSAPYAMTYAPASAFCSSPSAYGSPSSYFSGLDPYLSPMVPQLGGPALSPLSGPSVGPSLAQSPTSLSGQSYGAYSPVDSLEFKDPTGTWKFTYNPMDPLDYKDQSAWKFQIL
In short: as §1

ETV1 = ETV1 (Homo sapiens, UniProt P50549 1-477); settings: protein: recombinant; tags: N-terminal GST; dsDNA, one strand shown
Chain of ETV1 (P50549 whole entry): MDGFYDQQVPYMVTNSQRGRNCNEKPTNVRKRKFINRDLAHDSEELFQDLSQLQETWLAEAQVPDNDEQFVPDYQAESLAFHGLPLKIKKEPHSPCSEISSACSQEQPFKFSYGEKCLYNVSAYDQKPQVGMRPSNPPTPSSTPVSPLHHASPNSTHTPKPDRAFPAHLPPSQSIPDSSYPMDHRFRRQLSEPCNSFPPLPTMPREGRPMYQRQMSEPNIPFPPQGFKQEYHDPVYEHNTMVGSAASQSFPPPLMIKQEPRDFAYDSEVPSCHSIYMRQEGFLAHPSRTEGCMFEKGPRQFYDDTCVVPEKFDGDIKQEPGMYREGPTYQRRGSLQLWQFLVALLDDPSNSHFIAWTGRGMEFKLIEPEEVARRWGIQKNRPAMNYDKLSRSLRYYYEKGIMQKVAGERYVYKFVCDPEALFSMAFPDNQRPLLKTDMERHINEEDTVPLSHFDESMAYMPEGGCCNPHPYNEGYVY
In short: as §1

ETV2 = biological target: T10, ETV2 (Homo sapiens, UniProt O00321 1-342); settings: protein: recombinant; tags: N-terminal GST; dsDNA, one strand shown
T10 sequence: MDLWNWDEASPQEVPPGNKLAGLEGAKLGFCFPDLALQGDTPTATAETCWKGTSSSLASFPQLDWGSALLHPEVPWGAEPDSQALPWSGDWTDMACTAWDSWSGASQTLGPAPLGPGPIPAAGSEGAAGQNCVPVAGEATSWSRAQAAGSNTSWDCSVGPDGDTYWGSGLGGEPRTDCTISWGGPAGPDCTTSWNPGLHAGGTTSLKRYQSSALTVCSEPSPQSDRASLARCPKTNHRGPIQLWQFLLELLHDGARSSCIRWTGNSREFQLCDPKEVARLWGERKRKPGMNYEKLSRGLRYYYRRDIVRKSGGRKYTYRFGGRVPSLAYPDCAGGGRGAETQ
In short: as §1

Row | Sequence | binding signal (FLI1) | binding signal (ELK1) | binding signal (GABPA) | binding signal (ERG) | binding signal (ELF1) | binding signal (EHF) | binding signal (SPI1) | binding signal (SPIB) | binding signal (ELK3) | binding signal (FEV) | binding signal (ETV5) | binding signal (HSF1) | binding signal (ELF4) | binding signal (ELK4) | binding signal (ELF3) | binding signal (CRX) | binding signal (ETV1) | binding signal (ETV2)
1 | TACACG | 1.13 fold enrichment (6-mer frequency, TF over GST control) | 1.11 fold enrichment (6-mer frequency, TF over GST control) | 1.19 fold enrichment (6-mer frequency, TF over GST control) | 1.1 fold enrichment (6-mer frequency, TF over GST control) | 1.16 fold enrichment (6-mer frequency, TF over GST control) | 1.1 fold enrichment (6-mer frequency, TF over GST control) | 1.07 fold enrichment (6-mer frequency, TF over GST control) | 1.16 fold enrichment (6-mer frequency, TF over GST control) | 1.19 fold enrichment (6-mer frequency, TF over GST control) | 1.12 fold enrichment (6-mer frequency, TF over GST control) | 1.22 fold enrichment (6-mer frequency, TF over GST control) | 1.04 fold enrichment (6-mer frequency, TF over GST control) | 1.14 fold enrichment (6-mer frequency, TF over GST control) | 1.21 fold enrichment (6-mer frequency, TF over GST control) | 1.15 fold enrichment (6-mer frequency, TF over GST control) | 1.1 fold enrichment (6-mer frequency, TF over GST control) | 1.16 fold enrichment (6-mer frequency, TF over GST control) | –
2 | CGTTCA | 1.11 fold enrichment (6-mer frequency, TF over GST control) | 1.24 fold enrichment (6-mer frequency, TF over GST control) | 1.24 fold enrichment (6-mer frequency, TF over GST control) | 1.09 fold enrichment (6-mer frequency, TF over GST control) | 1.13 fold enrichment (6-mer frequency, TF over GST control) | 1.18 fold enrichment (6-mer frequency, TF over GST control) | 1.16 fold enrichment (6-mer frequency, TF over GST control) | 1.2 fold enrichment (6-mer frequency, TF over GST control) | 1.07 fold enrichment (6-mer frequency, TF over GST control) | 1.25 fold enrichment (6-mer frequency, TF over GST control) | 1.16 fold enrichment (6-mer frequency, TF over GST control) | 1.03 fold enrichment (6-mer frequency, TF over GST control) | 1.17 fold enrichment (6-mer frequency, TF over GST control) | 1.14 fold enrichment (6-mer frequency, TF over GST control) | 1.13 fold enrichment (6-mer frequency, TF over GST control) | – | 1.18 fold enrichment (6-mer frequency, TF over GST control) | 1.19 fold enrichment (6-mer frequency, TF over GST control)
